Compounds without any hit were thinned out: in the full panel of roughly 83,000, 20% have a hit.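 For each line, cells grew in 96-well plates with the test compound present at a single concentration for 48 hours.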 A number with no mark means an inactive call. Active and inactive are the calls of the source. How the source made its calls: active means growth percent below 10; inactive means the rest.
Key:
Experiment in all cases: NCI-60 one-dose screen, 48 h (100 = growth as untreated, 0 = no growth, -100 = all killed)
Conditions in all cases: 10 µM unless noted
[1] = test system: NCI-H23 lung
[2] = test system: NCI-H226 lung
[3] = test system: NCI-H322M lung
[4] = test system: HOP-62 NSCLC
[5] = test system: NCI-H460 lung
[6] = test system: HOP-92 NSCLC
[7] = test system: NCI-H522 lung
[8] = test system: A549/ATCC NSCLC
[9] = test system: 786-0 renal
[10] = test system: MALME-3M melanoma
[11] = test system: MDA-MB-231 breast
[12] = test system: RXF 393 renal
[13] = test system: SF-268 CNS
[14] = test system: SF-295 CNS
[15] = test system: SF-539 CNS
[16] = test system: UACC-257 melanoma
[17] = test system: M14 melanoma
[18] = test system: COLO 205 colon
[19] = test system: DU-145 prostate
[20] = test system: K-562 leukemia

Row | SMILES | growth [1] | growth [2] | growth [3] | growth [4] | growth [5] | growth [6] | growth [7] | growth [8] | growth [9] | growth [10] | growth [11] | growth [12] | growth [13] | growth [14] | growth [15] | growth [16] | growth [17] | growth [18] | growth [19] | growth [20]
1 | CCc1oc2ccccc2c1C(=O)c1cc(Br)c(O)c(Br)c1 | 52.9% | 84% | 118% | 81.8% | 86.9% | 0.0238% (active) | 30.8% | 66.5% | 68.2% | 94.8% | 58.9% | 51.6% | 75.4% | 52.8% | 65.5% | 66.2% | 49.7% | – | – | –
2 | CCC(=O)c1cc([N+](=O)[O-])c(Br)s1 | 93.4% | 99.1% | 101% | 101% | 108% | 89.1% | – | 105% | 109% | 90.5% | 103% | 91% | 96.6% | 103% | 88.5% | 96.5% | 71.6% | 11.5% | 105% | 44.5%
3 | c1ccc2sc(SSN3CC4CCC(CC4)C3)nc2c1 | 107% | 100% | 96% | 119% | 115% | 110% | 28.9% | – | 129% | 101% | 101% | -29.5% (active) | 122% | 108% | 94.9% | 120% | 110% | 128% | 128% | 91.8%
4 | CCOc1ccc(Nc2nc3c(s2)C(=O)c2ccccc2C3=O)cc1 | 41.9% | 87% | 105% | 113% | 94.4% | 85.1% | 51.5% | 94% | 108% | 52.9% | 33.9% | 105% | 73% | 102% | 108% | 94.7% | 85.9% | 100% | – | 37.2%
5 | O=C1/C(=C/c2ccccn2)CCc2ccccc21 | 105% | 98.2% | 113% | 113% | 102% | 91.5% | 89.9% | 99.3% | 101% | 103% | 106% | 107% | 102% | 96.8% | 95.4% | 105% | 108% | – | 103% | 7.2% (active)
6 | CCOC(=O)/C(=C\c1ccc2ccccc2c1)P(=O)(OCC)OCC | 41.1% | 55.7% | 70% | 40.6% | 20% | 40.7% | -31.7% (active) | 55.8% | 11.6% | 72.1% | 16.3% | -23.4% (active) | 42.6% | 60.1% | 28.9% | 63.8% | 31.7% | 42.2% | – | 11.8%
7 | S=c1[nH]c2cc(Cl)ccc2s1 | 105% | 91.4% | 94.4% | 98.1% | 118% | 68.4% | – | 108% | 107% | 102% | 99.9% | 121% | 94.2% | 103% | 100% | 108% | 108% | 92.9% | 104% | 111%
8 | O=C1C=CC(=O)N1c1cc(Cl)c(Cl)cc1Cl | 100% | 100% | 90.6% | 100% | 107% | 107% | 84.4% | 103% | 96% | 96.6% | 120% | 106% | 102% | 97.5% | 109% | 101% | 103% | – | 109% | 93.9%
9 | Clc1ccc(-n2ncc3c(NCCCN4CCOCC4)ncnc32)cc1 | 87.6% | 91.8% | 89.8% | 87.7% | 102% | 71.3% | 94.7% | – | 107% | 95.7% | 83.2% | 90.3% | 99.1% | 99.4% | 97% | – | 97.2% | 87.4% | 104% | 94.2%
10 | O/N=C1\c2ccccc2-c2ccc(F)cc21 | 99.4% | 82.5% | 92.5% | 95.9% | 98.9% | 94.7% | 100% | 100% | 104% | 114% | 88.2% | 111% | – | 117% | 97% | 110% | 107% | 73.7% | – | 99.1%
11 | COc1ccc(NC(=O)/C(=C/N2C(=O)/C(=C/c3ccc(OC)c(OC)c3)NC2=S)C(C)=O)cc1 | 64.5% | 83.1% | 71.1% | 58.4% | 65.6% | 3.15% (active) | 46.8% | 63.8% | 99.2% | – | 73% | 85.6% | 78.3% | 93.9% | 85.1% | 60% | 53.8% | 107% | 96.4% | –
12 | CCCN(CCC)C(=O)c1ccc(C)cc1 | 99.3% | 81.2% | 111% | 80% | 99.8% | 66.3% | 82.3% | 93.2% | 98% | 100% | 108% | 113% | 100% | 91.9% | 101% | 91.3% | 95.2% | – | 109% | 109%
13 | c1ccc(C2NCCNC2c2ccccc2)cc1 (centres undefined) | 103% | 99.5% | 100% | 98.7% | 109% | 93.6% | – | 98.1% | 107% | 111% | 98.4% | 120% | 101% | 104% | 98.7% | 99.6% | 102% | 103% | 104% | 105%
14 | CC(C)=C1C=C2CC[C@@H]3[C@](C)(CCC[C@@]3(C)C(=O)O)[C@H]2CC1 | 101% | 103% | 94.8% | 93.6% | 106% | 97.2% | 96.2% | – | 95.9% | 91.3% | 99.6% | 112% | 97% | 95.8% | 97.5% | – | 100% | 107% | 105% | 84.3%
15 | CCN(CC)c1ccc(/C=C\C(=O)c2ccc(NC(C)=O)cc2)cc1 | 75.2% | 99.6% | 111% | 56.2% | 82.2% | 70.9% | – | 56.8% | – | 117% | 65.7% | 79.4% | 83.6% | 35.6% | 67.3% | 78.3% | – | 49.4% | 60.1% | –
16 | Oc1c(Cl)cc(Cl)cc1C(c1cc(Cl)cc(Cl)c1O)C(Cl)(Cl)Cl | -19.9% (active) | 5.37% (active) | -21.8% (active) | -6.29% (active) | -20.7% (active) | – | -12.8% (active) | 1.48% (active) | 9.47% (active) | -27% (active) | -25.1% (active) | -30.7% (active) | 11.6% | – | 4.37% (active) | -24.9% (active) | 17.9% | -90.9% (active) | 19.3% | 9.05% (active)
17 | Cc1cc(C)c([I+]c2c(C)cc(C)cc2C)c(C)c1 | -29.1% (active) | -1.55% (active) | 46.5% | -78.3% (active) | 1.11% (active) | – | -66.8% (active) | 6.93% (active) | -89.6% (active) | -51.6% (active) | -55.1% (active) | -36.7% (active) | -66.9% (active) | -33.7% (active) | -74.7% (active) | -49.6% (active) | -77.6% (active) | -94.4% (active) | 14.8% | –
18 | O=[N+]([O-])c1cc(-c2ccccc2)c(O)c([N+](=O)[O-])c1 | 83.7% | 82.5% | 126% | 92.5% | 65.9% | 3.74% (active) | – | 86.8% | – | 120% | 71.3% | 99.1% | 79% | – | 84.7% | 94.9% | 101% | 106% | 107% | 68.9%

From PubChem BioAssay (NCI)
